The source of these data is ChEMBL document CHEMBL3988442, “University of Dundee, Small-Polar-MMV Screening Library” (2021).

Screen size: about 48,000 compounds; about 13,000 (27%) showed an effect of 50% or more. This is one part of the list.

The subject of this experiment is Wolbachia pipientis. Briefly: Anti-Wolbachia Cell-Based Screen. Type of experiment: functional. More on the design: scale not given: in the data most compounds retested in dose-response had high values. Particulars: 5 µM.
With `O=C(N[C@@H]1CCNC[C@H]1O)c1cc(F)cc(Cl)c1`, the “Percent Effect” value is 0.509%. In the case of `CC(O)CN1CCN(C(=O)c2ccc(Cn3cccn3)cc2)CC1` (stereo not given) it was 3.707%; in that of `CC(=O)NCCSCCOc1cccc(Br)c1`, -2.574%. In the case of `Cc1cc(C2CCCN2C(=O)NCc2c(C)cc(C)[nH]c2=O)on1` (stereo not given) it was 97.2%. In the case of `CC(C)N[C@@H]1CO[C@H](CNC(=O)c2ccccc2)[C@H]1O` it was -5.064%; in that of `CN1CCOC[C@H]1c1nc(-c2ccccc2)c[nH]1`, 1.409%. `OC1CCN(C2CCN(c3ccc(Cn4ccnc4)cn3)CC2)CC1`: the “Percent Effect” value is recorded as 89.01%.

Consider `CNC(=O)c1cc2c(nc1N(C)C)CCN(c1ncc(C)cn1)CC2.O=C(O)C(F)(F)F`, for which the “Percent Effect” value stood at 101.6%. Regarding `COc1ccc(NC(=O)CCSc2ccc3nncn3n2)c(OC)c1`, the “Percent Effect” value turned out to be 100.6%. Then `Cc1cc(NC(=O)CCN2CCn3c(nnc3C3CC3)C2)no1`, with -0.2298%; and `Cc1noc(C)c1-c1cncc(C2CCCN2Cc2ccncc2)n1` (stereo not given), with -4.931%; and `CCn1ncc2c1C(COCC1CC1)N(Cc1c(C)noc1C)CC2.O=C(O)C(F)(F)F.O=C(O)C(F)(F)F` (stereo not given), with -2.948%. As to `Cc1cc(=O)[nH]c(-n2nc(C)c(CCC(=O)NCC(C)C)c2C)n1`, the “Percent Effect” value came out at 133.4%. In the case of `Cc1ccsc1CCNC(=O)CCC1CCCCN1C` (stereo not given) it was 3.946%; in that of `Cc1ccc2nc(NCCCN3CCCCCC3=O)n(C)c(=O)c2c1`, 5.904%. Then `CC(C)CC(=O)N1CCC2(CC1)[C@@H]1CN(C(=O)N(C)C)C[C@@H]1C(=O)N2C`, with -15.87%; and `Cc1cc(NC(=O)NCc2ccc(S(=O)(=O)N3CCCC3)s2)no1`, with -7.015%. In the case of `COCC(NC(=O)c1cn2ccsc2n1)c1ccnn1C` (stereo not given), the “Percent Effect” value is 103.8%. For `O=C(c1cc[nH]c(=O)c1)N1CCn2c(nnc2-c2ccccc2)C1`, the “Percent Effect” value is on record as 1.591%. In the case of `O=C(Nc1cccnc1)C1CCN(c2cc(-n3ccnc3)ncn2)CC1` it was 4.084%; in that of `O=C(C1CCCN1Cc1nc(-c2ccco2)no1)N1CCSCC1` (stereo not given), 97.23%. As for `CCOC(=O)NC(CNC(=O)c1cc(Cl)ccn1)CC(C)C` (stereo not given), the “Percent Effect” value is recorded as 7.591%. For `CC(C(=O)NC(C)(C)C)S(=O)(=O)Cc1noc(C(C)(C)C)n1` (stereo not given), the “Percent Effect” value is 3.309%.

For the molecule `CC(C)Oc1ncccc1CNC(=O)NC(C)c1cccs1` (stereo not given), the “Percent Effect” value is 104.4%. In the case of `CC(CC(=O)N1CCCS1(=O)=O)c1ccccc1C(F)(F)F` (stereo not given) it was -9.75%; in that of `O=C1C[C@H]2CC[C@@H](CN1)N2C(=O)CCc1ccc2c(c1)OCO2`, 96.79%; in that of `CN(C)C(=O)c1cc2c(s1)CCN(C(=O)CCCN1CCCCC1)C2`, -52.48%. As to `O=C(c1ccncc1F)N1CCOC(c2cccc(O)c2)C1` (stereo not given), the “Percent Effect” value is -9.281%. Then `Cc1nc(C)n(CCCNC(=O)C(C)n2ccnc2C(C)C)n1` (stereo not given), with 3.373%. Then `Cc1nc(CN2C[C@@H]3CN(C(=O)CC(F)(F)F)C[C@@H]3C2=O)cs1`, with -5.241%. Regarding `Cc1cc(NC(=O)NCc2ccc(C)s2)no1`, the “Percent Effect” value is 3.366%. In the case of `CSCC(C)(O)CNC(=O)Nc1ccc(C)cc1Br` (stereo not given) it was 7.748%; in that of `O=C(CCc1nccs1)N1CCC(N2CCNC2=O)CC1`, -13.84%; in that of `N#Cc1ccnc(N2CCN(CC(O)c3c(F)cccc3F)CC2)c1` (stereo not given), -15.75%. Take `Cc1noc(C)c1CCC(=O)N1CCOCC1CCc1cnccn1` (stereo not given): the “Percent Effect” value came to 115.4%. For the molecule `Cc1cnc2n1CCN(C)C21CCN(C(=O)CC(C)C)CC1.O=C(O)C(F)(F)F`, the “Percent Effect” value amounted to 6.371%. Then `COc1ccc(C2CCCN2S(=O)(=O)N(C)CC(C)C)cc1` (stereo not given), with -5.01%; and `Cc1noc([C@@H]2C[C@H](NC(=O)NC(C)C)CN2C)n1`, with -7.021%. `Cc1cc(C)c2nc(CN3CCOCC(O)C3)cc(O)c2c1` (stereo not given): the “Percent Effect” value is -68.16%.

As to `Cc1ccc(-c2nc(CNC3CCc4ncnn4C3)co2)cc1` (stereo not given), the “Percent Effect” value is 77.78%. For `COc1ccc(C2CC(=O)Oc3cc(C)[nH]c(=O)c32)cc1` (stereo not given), the “Percent Effect” value is recorded as 5.191%. On to `Cc1oc(C(=O)O)cc1S(=O)(=O)Nc1cccc(-c2nccs2)c1`, for which the “Percent Effect” value is on record as 2.887%. Take `Cc1cnc(CNC(=O)NC2CCCN(c3ccccc3F)C2)s1` (stereo not given): the “Percent Effect” value is given as -4.354%. On to `CCSCCC(=O)NS(=O)(=O)c1ccc2c(c1)OCCO2`, for which the “Percent Effect” value is on record as 5.287%. On to `Cc1nc(C2CCCNC2)cc(N(C)CCc2cn[nH]c2)n1` (stereo not given), for which the “Percent Effect” value stood at 4.214%.

For the molecule `CCSc1ncc(-c2cc(C3CCC3)nc(N)c2C#N)cn1`, the “Percent Effect” value was 87.05%. Then `CSc1ccc(C(=O)N(c2ccc(F)cn2)C2CCOCC2)o1`, with 4.022%; and `CCCS(=O)(=O)N1Cc2c(ncn2Cc2ccccc2)C[C@H]1C(=O)OC`, with -4.606%; and `O=C(O)c1ccc(N2CCC(Oc3cccc(F)c3)CC2)nc1`, with 7.42%.

On to `Cl.O=C(c1ccccc1)N1CCC2(CC1)CNc1c(F)cccc12`, for which the “Percent Effect” value is recorded as 97.7%. Then `CN(Cc1cc(C2CC2)[nH]n1)Cc1cc2ccc(F)cc2[nH]c1=O`, with -8.263%; and `CN1C(=O)CC[C@@H]2N(C(=O)CCc3cccnc3)CCCC[C@@]21C`, with 73.04%; and `COc1ncc(C)cc1NC(=O)CCc1ccccn1`, with -10.54%. As for `CCOc1ccc(Cl)cc1CCNC(=O)N1CCCC(CO)C1` (stereo not given), the “Percent Effect” value is reported as 2.242%. In the case of `COCCNC(=O)N1CCC(NC(C)C)CC1`, the “Percent Effect” value was 8.533%.
